The results in this text go back to PubChem BioAssay.

The structures appear in SMILES notation. Values joined by “and” are separate entries in the source; they are usually repeats but may differ in a detail not shown here. Identical values can stand only once. Active and inactive are the calls of the source.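 The calls were made as follows, unless noted: active = compounds killing one labelled cell type while sparing the other, by normalised counts and ratio limits, not self-fluorescent; inactive = the rest.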

The nature of test [1]: EMT-state selective cytotoxicity in co-culture – imaging, PC-3E GFP, TEM4-18 mCherry, primary screen (AID 1345086).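 As to all read-outs here: cells exposed to compound for 72 h before imaging.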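 As to red/green cell ratio (normalised): normalised mesenchymal count divided by normalised epithelial count so high means epithelial killing.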 To be noted: PC-3E GFP / TEM4-18 mCherry co-culture, imaging cell counts, at 1 µM; for red/green cell ratio (normalised): actives lie on both sides, counts scaled to control wells, 1 = unselective.
Test [2] has as its target Mitogen-activated protein kinase 7 (Homo sapiens) (UniProt Q13164). Put plainly: Gal4-ERK5 driven luciferase induction – cell-based, HTS, primary screen (AID 1508626;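 active = luciferase signal above three times the same-plate solvent-only control wells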;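 also: luciferase driven by Gal4-ERK5 fusion binding five Gal4 sites before minimal TATA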). To be noted: HeLa Gal4-ERK5 transactivation, 18 h, at 5 µM, stronger effect = higher value.
Test [3] can be described thus: blockers of polyQ-driven CASP3 activation – cell-based (AID 1583). The settings on record: polyglutamine-induced caspase-3 activation, cell assay; stronger effect = higher value;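 tested at 10 µM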.
Test [4] in a line: yeast 75Q aggregation reduction – 75Q-TubU reporter (AID 1593). To be noted: Yeast 75Q polyglutamine aggregation reporter.
The nature of test [5]: blockers of cytochrome c efflux from mitochondria – biochemical, purified mitochondria (AID 1603).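 Also: mouse liver mitochondria challenged with calcium chloride; signal normalized to the plate average as 100%.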 To be noted: stronger effect = lower value.
Test [6] is described as follows: P. berghei load reduction in hepatocytes – cell-based, HepG2, luciferase luminescence, HepG2 viability, primary screen (AID 624349; in the data active = parasite load remaining mostly below about 12%, no sharp cut-off; inactive = mostly above about 10%;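 also: 100% = mean of DMSO negative control wells on the same plate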). The settings on record: P. berghei liver stage in HepG2, luciferase luminescence, concentration not given here; parasite load remaining: stronger effect = lower value; viability: measured here: HepG2 viability without parasites.
[7] abbreviates: measured here: epithelial PC-3E GFP cell survival.
[8] abbreviates: measured here: mesenchymal TEM4-18 mCherry cell survival.

Chain of Mitogen-activated protein kinase 7 (Homo sapiens) (Q13164 whole entry, looked up, the tested form may be a part): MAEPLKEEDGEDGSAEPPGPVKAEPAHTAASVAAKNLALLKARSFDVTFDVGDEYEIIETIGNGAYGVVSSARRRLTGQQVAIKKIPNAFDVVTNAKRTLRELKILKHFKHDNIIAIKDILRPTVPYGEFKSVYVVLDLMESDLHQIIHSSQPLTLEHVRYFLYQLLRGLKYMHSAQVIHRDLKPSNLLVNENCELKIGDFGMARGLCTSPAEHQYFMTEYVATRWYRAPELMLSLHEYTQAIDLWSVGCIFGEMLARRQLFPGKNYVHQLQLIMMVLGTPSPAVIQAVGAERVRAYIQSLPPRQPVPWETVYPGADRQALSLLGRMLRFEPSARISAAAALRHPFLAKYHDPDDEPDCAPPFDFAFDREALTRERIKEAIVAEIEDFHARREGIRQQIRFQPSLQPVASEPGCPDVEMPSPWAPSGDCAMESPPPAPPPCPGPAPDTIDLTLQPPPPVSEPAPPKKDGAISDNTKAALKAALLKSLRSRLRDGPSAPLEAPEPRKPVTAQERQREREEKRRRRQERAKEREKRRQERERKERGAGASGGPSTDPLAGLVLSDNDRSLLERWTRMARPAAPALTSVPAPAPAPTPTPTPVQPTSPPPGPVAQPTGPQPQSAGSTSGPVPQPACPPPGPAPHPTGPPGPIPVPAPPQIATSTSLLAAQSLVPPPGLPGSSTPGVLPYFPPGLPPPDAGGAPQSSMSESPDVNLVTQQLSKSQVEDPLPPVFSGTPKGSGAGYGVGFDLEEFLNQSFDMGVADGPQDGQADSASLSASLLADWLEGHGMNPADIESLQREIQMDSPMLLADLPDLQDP

Turning to `CC(CCC(=O)O)[C@H]1CCC2C3C[C@H](O)[C@@H]4C[C@H](O)CC[C@]4(C)C3CC[C@@]21C` (stereo partly specified), in test [1], the red/green cell ratio (normalised) was 0.83 (inactive). The normalised cell number in test [1] (setting [7]) stood at 1.24; in test [1] (setting [8]), 1.03. The luciferase signal in test [2] was 60 AU (inactive).
With `O=c1cccc2ccc(O)c(O)c2c1O`, in test [1], the red/green cell ratio (normalised) is 1.04 (inactive). In addition, the figures for the normalised cell number in test [1] (setting [7]) and in test [1] (setting [8]) were 0.98 and 1.02, respectively. Further, the luciferase signal in test [2] is 44 AU (inactive).
For `C[C@@H]1O[C@@H](O[C@H]2[C@H](Oc3cc(O)c4c(=O)cc(-c5ccc(O)cc5)oc4c3)O[C@H](CO)[C@@H](O)[C@@H]2O)[C@H](O)[C@H](O)[C@H]1O`, the red/green cell ratio (normalised) in test [1] is 1.02 (inactive). Besides, the normalised cell number came to 0.87 in test [1] (setting [7]) and 0.89 in test [1] (setting [8]). In addition, in test [2], the luciferase signal is 56 AU (inactive).
For the compound `CC(=O)Oc1cc(OC(C)=O)c2c(c1)O[C@H](c1ccc(OC(C)=O)c(OC(C)=O)c1)[C@@H](OC(C)=O)C2`, the red/green cell ratio (normalised) in test [1] is 0.85 (inactive). For the same compound, the figures for the normalised cell number in test [1] (setting [7]) and in test [1] (setting [8]) were 0.98 and 0.84, respectively. Besides, the luciferase signal in test [2] is 16 AU (inactive).
The like results for `CC(=O)O[C@H]1C[C@@H](OC(C)=O)C(C)(C)C2C[C@@H](O)[C@]3(C)C(CC[C@@]4(C)[C@H](c5ccoc5)OC(=O)[C@H]5O[C@]543)[C@]21C` (stereo partly specified) were, in that order, 0.99 (inactive), 0.87, 0.86 and 28 AU (inactive).
The like results for `COc1cc2oc3cc(OC)c(OC)c(CC=C(C)C)c3c(=O)c2c(O)c1CC=C(C)C` were, in that order, 0.97 (inactive), 1, 0.97 and 72 AU (inactive).
Regarding `COc1ccc(-c2cc(=O)c3c(O)c(OC)c(OC)c(OC)c3o2)cc1OC`, the red/green cell ratio (normalised) in test [1] is 1.15 (inactive). Also, the normalised cell number in test [1] (setting [7]) stood at 0.95; in test [1] (setting [8]), 1.09. Also, in test [2], the luciferase signal was 112 AU (inactive).
In the case of `CC(C)(N=NC(C)(C)C(=N)N)C(=N)N`, in test [1], the red/green cell ratio (normalised) is 1.04 (inactive). In addition, the normalised cell number in test [1] (setting [7]) is 1.17; in test [1] (setting [8]), 1.22. Moreover, the luciferase signal in test [2] is 20 AU (inactive).
On to `COc1ccc(/C=C/C(=O)O)cc1OC`, for which the red/green cell ratio (normalised) in test [1] was 0.97 (inactive) and 0.98 (inactive). Also, the normalised cell number was 0.93 and 1 in test [1] (setting [7]); 0.91 and 0.98 in test [1] (setting [8]). Further, in test [2], the luciferase signal is 52 AU (inactive) and 80 AU (inactive).
With `C=CCCCCCCCCCCCc1ccco1`, the red/green cell ratio (normalised) in test [1] is 1.12 (inactive). For the same compound, the normalised cell number in test [1] (setting [7]) was found to be 0.9; in test [1] (setting [8]), 1.01. The luciferase signal in test [2] was 112 AU (inactive).
The like results for `C/C1=C/CC(C)(C)/C=C/C/C(C)=C/CC1` were, in that order, 0.95 (inactive), 1.06, 1.01 and 60 AU (inactive).
Take `COc1ccc([C@@H](C)C(=O)c2ccc(O)cc2O)cc1`: the red/green cell ratio (normalised) in test [1] is 1.1 (inactive). Further, the results for the normalised cell number in test [1] (setting [7]) and in test [1] (setting [8]) were 0.96 and 1.05, respectively. Besides, the luciferase signal in test [2] was 20 AU (inactive).
Taken in the same sequence, the figures for `CCCc1cc(OC)c2c(c1)OCO2` were 1.07 (inactive), 0.92, 0.98 and 216 AU (inactive).
For the compound `C[N+]1(C)C2CC(OC(=O)[C@@H](CO)c3ccccc3)CC1C1OC12` (stereo partly specified), the inhibition in test [3] was determined as 17.7%. The same compound displayed a score in test [4] of 1.45. Also, the cytochrome c release ratio in test [5] came out at 0.94. In test [6], the parasite load remaining is 89.5% (inactive) and 73.4% (inactive); the viability was 78.8% and 91.6%. In addition, in test [1], the red/green cell ratio (normalised) is 1.4 (inactive). This compound also had a normalised cell number in test [1] (setting [7]) of 0.85. In test [1] (setting [8]), this compound gave a normalised cell number of 1.19.
On to `NC[C@@H]1O[C@H](O[C@@H]2[C@@H](CO)OC(O[C@@H]3[C@@H](O)[C@H](N)C[C@H](N)[C@H]3O[C@H]3O[C@H](CO)[C@@H](O)[C@H](O)[C@H]3N)[C@@H]2O)[C@H](N)[C@@H](O)[C@@H]1O` (stereo partly specified), for which, in test [6], the parasite load remaining was 141% (inactive) and the viability is 87.6%. In test [1], the red/green cell ratio (normalised) is 1.21 (inactive). Also, the normalised cell number in test [1] (setting [7]) came out at 0.93. This compound showed a normalised cell number in test [1] (setting [8]) of 1.13.
Take `CC1(C)C2CC[C@]3(C)C(C(=O)C=C4[C@H]5C[C@@](C)(C(=O)O)CC[C@]5(C)CC[C@]43C)[C@@]2(C)CC[C@@H]1O` (stereo partly specified): the inhibition in test [3] was -22.8%. The score in test [4] was 2.14. The cytochrome c release ratio in test [5] stood at 1.2. The red/green cell ratio (normalised) in test [1] is 1.07 (inactive). The normalised cell number in test [1] (setting [7]) came out at 1.03; in test [1] (setting [8]), 1.11.
